Rows were chosen to be rich in hits. Some 6.5% of all compounds tested hit in one or more screens of this group.
Vaccinia Venus – inhibitors of vaccinia virus (Venus reporter). 330,000 compounds, 0.46% hits. Potency, µM (highest dose often 36.5 µM), most hits filed as inhibitors. Vaccinia virus Venus reporter expression, fluorescence. AID 720580; calls by dose curve; tested in A549 cells; further: nearly all actives have a fitted effect of over 30% in size
Marburg entry inh – blocks Marburg virus binding to or entry into cells; Marburg virus pseudotyped entry inhibition, cell reporter; Potency, µM (highest dose often 37.8 µM), hits mostly inhibitors; 300,000 compounds, 1.8% hits; calls by dose curve; tested in HEK293 cells
FMDV antiviral – blocks foot and mouth disease virus | 410,000 compounds, 1.2% hits | Potency, µM (doses to about 57.9 µM), usual class: inhibitors | FMDV antiviral cell-based qHTS; calls by dose curve; tested in HEK293T cells; further: read-out not given here; nearly all actives have a fitted effect of over 45% in size
Lassa entry inh – blocks Lassa virus binding to or entry into cells; Potency, µM (series often up to 37.9 µM), hits mostly inhibitors; 300,000 compounds, 1.2% hits; Lassa virus pseudotype entry inhibition, cell reporter; calls by dose curve; tested in HEK293 cells; further: nearly all actives have a fitted effect of over 50% in size
Vaccinia mCherry – vaccinia inhibition (mCherry reporter) | Vaccinia virus mCherry reporter infection, fluorescence | Potency, µM (series often up to 36.5 µM), hits mostly inhibitors | 310,000 compounds, 0.63% hits | AID 720579; calls by dose curve; tested in A549 cells; further: nearly all actives have a fitted effect of over 35% in size
HCMV inh – inhibitors of human cytomegalovirus; activity change, negative = inhibition, % at 57.5 µM; 410,000 compounds, 4.5% hits; HFF cells, HCMV-luciferase reporter, 72 h; stronger effect = lower value; in the data active means activity change below about -60%; inconclusive means no clear call, values can overlap the other calls; inactive means above about -39%
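Two-dose cell screen: HFF monolayers treated with compounds and infected with luciferase-expressing HCMV at 1 PFU/cell, 72 h at 37C, then lysed for luciferase measurement.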
Hits are given with their value; 0 = inactive; ? = inconclusive; - = no result shown; + = active, no number; [ ] = dose if it differs, or a comment.

SMILES	Vaccinia Venus	Marburg entry inh	FMDV antiviral	Lassa entry inh	Vaccinia mCherry	HCMV inh
CO/N=C\CC(=O)Nc1ccc(Oc2ccccc2)cc1	0	?	0	?	?	-70
COc1ccccc1C1CN(Cc2ccc(Sc3nncn3C)o2)Cc2ccccc2O1 (configuration not stated)	0	-	0	-	0	-
COc1ccccc1CNC(=O)CCC1N=C2c3ccccc3N=C(SCc3cccc(Cl)c3)N2C1=O (configuration not stated)	?	0	0	?	3.98µM	0
N#C/C(=C\Nc1ccccc1O)c1nc2ccccc2o1	?	?	?	?	?	-94.8
CC(NC(=O)C=Cc1ccco1)C(=O)NC(Cc1ccccc1)C(N)=O (configuration not stated)	-	-	-	-	-	0
COc1cc(C(=O)Oc2ccccc2/C=N/NC(=O)c2ccc(C)c(Cl)c2)cc(OC)c1OC	?	?	0	?	5µM	-104
COc1ccc(-n2c(C)c(C)c3c(N)ncnc32)cc1	0	0	0	0	0	-77
CCCCC(=O)NC(c1ccccc1OC)c1ccc2cccnc2c1O (configuration not stated)	0	-	0	-	7.9µM	+
CCN(CC)S(=O)(=O)c1ccc(-c2nnc(SCC(=O)Nc3nc(C)cs3)o2)cc1	11µM	0	-	0	5µM	0
CC(=O)Nc1nc(-c2ccc3c(c2)CC(C)N3C(=O)C2CC2)c(C)s1 (configuration not stated)	0	0	0	0	0	-100.2
C1NNCC12CNNC2	0	-	-	-	0	-
O=C(c1ccc(Cl)c(S(=O)(=O)N2CCCCCC2)c1)N1CCCCC1	-	-	0	-	-	0
S=Cc1ccc(/C=C/c2ccnc3ccccc23)cc1	0	-	-	-	0	-
COC(=O)CNc1nc(C2CC2)nc2c1nnn2Cc1ccccc1Cl	-	0	0	0	-	0
COC(=O)[C@@H]1CC[C@H](C)[C@@H](c2ccc(C)cc2)N1C(=O)c1ccc(C=NO[C@@H](C)c2cc(-c3c(C)cc(C)cc3C)no2)cc1	-	0	-	-	-	-
CCOC(=O)C1=C(N)Oc2cc(O)ccc2C1c1cccc([N+](=O)[O-])c1 (configuration not stated)	0	?	20µM	?	0	-69
CCOC(=O)[C@H](C)Sc1nc(-c2cccs2)ccc1C#N	-	0	-	-	-	-
CC(/C=C/C=C/c1ccccc1)=N\NC(=O)c1cccnc1	0	0	0	0	0	0
CCN(CC)S(=O)(=O)c1cc(NC(=O)CSCc2c(C)noc2C)ccc1C	0	?	0	2.8µM	0	0
O=C(c1ccccc1)c1ccc(C(=O)N2CCN(c3ccc(O)cc3)CC2)cc1	-	-	0	-	-	-78
CCOC(=O)c1nc(S(C)(=O)=O)ncc1Cl	0	?	-	0	0	-70
CCOC(=O)c1ccc(N2C(=O)c3n[nH]c(-c4cccs4)c3C2c2ccc(OC)cc2OC)cc1 (configuration not stated)	?	?	?	?	12.6µM	-91.6
COc1ccc(/C=N/c2oc(-c3ccccc3)cc2C#N)cc1OC	0	?	0	0	-	-103
O=C(NCC1CCC2(CCN(Cc3cccn3-c3ccc(Cl)cn3)CC2)O1)c1ccccc1 (configuration not stated)	0	-	0	-	0	-
O=C1CCC[C@H]2[C@@H](Cc3ccccc3)[C@@H](NS(=O)(=O)c3ccc([N+](=O)[O-])cc3)CC[C@]23CCCN13	-	-	-	-	-	0
SMILES	Vaccinia Venus	Marburg entry inh	FMDV antiviral	Lassa entry inh	Vaccinia mCherry	HCMV inh
O=C(O)c1cccc(COc2ccccc2Cl)c1	-	0.41µM	1.4µM	0.52µM	-	?
CCOC(=O)[C@@H](C)NS(=O)(=O)N(Cc1ccccc1)[C@H](C(=O)OC)C(C)C	0	-	0	-	0	0
CCOc1ccc(/C=C/c2ccc3ccccc3n2)cc1OCC	0	-	-	-	0	-
CC1CCN(C(=O)Cn2cc(SCC(=O)NCc3ccccc3)c3ccccc32)CC1	0	-	0	0	0	-84.5
COc1ccc2c3n(nc2c1)C(C)CN=C3c1ccc(Cl)cc1 (configuration not stated)	-	-	-	-	-	0
Cc1ccc2cc(F)c(F)c(F)c2n1	0	-	0	-	0	0
Cc1ccc(C)c(C(=O)CN2C(=O)c3ccccc3S2(=O)=O)c1	0	?	0	?	0	0
C=CCn1c(O)c(N=NC(=S)Nc2cccc(OC)c2)c2ccccc21	0	?	0	?	0	-76
CCOC(=O)c1sc2nc(-c3cccnc3)ccc2c1N	?	?	0	6.3µM	?	0
Cc1nnc(NC(=O)c2nn(CC(C)C)c(=O)c3ccccc23)s1	0	0	0	0	0	0
O=C(NCc1ccco1)C1CCCCC1	-	0	0	0	-	?
CN1CCN(CCCNC(=O)c2ccc(/C=C3\Sc4ccccc4N(Cc4ccccc4F)C3=O)cc2)CC1	-	-	0	-	-	-63.4
CCc1ccc(-n2c(C)cc(/C=N/NC(=O)c3ccncc3)c2C)cc1	-	-	0	-	-	-79
CCN(CC)c1nn2c(=O)c(C(=O)NCCc3ccc(C)cc3)cnc2s1	0	-	?	?	0	-64.5
Cc1cc(CNC(=O)c2cnn(-c3nccc(-c4ccc5c(c4)OCO5)n3)c2C2CC2)on1	0	-	0	-	0	-
Cc1c(C#N)c(NC(=O)COC(=O)c2cc(Cl)c3c(c2)OCCCO3)n(Cc2ccco2)c1C	0	-	-	-	0	-
COc1cccc(CNC(=O)N2CCN(S(=O)(=O)c3ccc(Cl)cc3)CC2)c1	0	0	0	0	0	-61
O=C(CCn1nc(-c2ccc(Cl)cc2)c2ccccc2c1=O)Nc1cccnc1	0	?	0	0	?	-65
Cc1ccc(C2CC(=O)C=C(NCc3ccccc3)C2)cc1 (configuration not stated)	?	0	0	?	0	0
CN=CC1=C(O)c2ccccc2C1=O	0	0	0	0	0	0
COc1ccc(OC)c(NC(=O)C2Cc3ccccc3CN2S(=O)(=O)c2ccc(F)cc2)c1 (configuration not stated)	0	?	0	?	0	0
Cc1cccc(N2CCN(C(=O)c3ccc(CS(=O)c4cccc(Cl)c4)o3)CC2)c1C (configuration not stated)	0	-	?	?	0	-87
CCOC(=O)c1c(C)[nH]c(C(=O)OCc2ccccc2)c1C	0	?	0	?	0	0
CCc1nc(Nc2ccncc2)c2oc3ccccc3c2n1	?	?	0	0	?	-104.8
CCn1c(=O)c2cc(C(=O)NC3CCC(C)CC3)sc2c2ccccc21 (configuration not stated)	0	0	0	0	0	-67
CCc1ccc(CCC(=O)Nc2ccc(C(=O)O)cc2)o1	-	-	0	-	-	+
Cc1ccc(S(=O)(=O)Cc2ccc(C(=O)NCc3cccs3)o2)cc1	0	0	0	?	0	0
O=[N+]([O-])c1cnn(-c2nc(-c3ccccc3)cc(C(F)(F)F)n2)c1	0	?	0	0	0	-76
